This is a sample that favours compounds with a hit; in the whole collection about 4.6% have one here.
FXN GAA850 act: activators of GAA850 frataxin (FXN) promoter | hit rate 0.56% among 360,000 | AID 540364 | HEK293 lucGAA850 FXN promoter luciferase reporter, 24 h; percent of 10 µM SAHA response | activation, % at 6 µM;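 active = activation above the average of all compounds screened plus 3 SD, cutoff fixed separately per campaign, cut at about 7.5% in these data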
HSF-1 act: increases HSF-1 driven luciferase reporter signal; NIH3T3-HGL HSF-1 luciferase reporter, MG132, 8 h; 100% = twice DMSO control signal; activation, % at 9 µM; hit rate 1.7% among 300,000; AID 504408;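 active = mean replicate activation of at least 50% with a set share of replicates each reaching 50%; inconclusive = only one of those two conditions met; inactive = mean below 50% and too few replicates reaching it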
AHR activator: activators of human aryl hydrocarbon receptor; P35869; AHR-responsive luciferase reporter cells, luminescence; activation, % at 5 µM; hit rate 2.5% among 320,000; in the data active = activation above about 47%
HSF1 inhib: HSF1 inhibition | NIH3T3-HGL HSE-luciferase, MG132-induced, luminescence 8 h; hits give low values | activity change, negative = inhibition, % at 7.5 µM (by protocol) | hit rate 0.77% among 300,000;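 active = more than half of replicate wells show activity change below -50%, luminescence cut by over half; inconclusive = some wells, but at most half, below -50%; inactive = no replicate well below -50%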;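 note: luciferase reports HSF-1 transcriptional activity via heat shock element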
Large screens that a line does not name were inactive.

CCOC(=O)CSc1nc2ccccc2n1CC(=O)NC(C)(C)C	none
CC12COC3(C(=O)Nc4ccc5ccccc5c4)CC1CCC32C (configuration not stated)	HSF-1 act 62
O=C(Cc1ccccc1[N+](=O)[O-])NC1CCN(Cc2ccccc2)CC1	none
Cc1ccc(-n2nc(C)c(C(=O)O)n2)c(C)c1	none
O=C(CCl)Nc1ccccc1C(=O)c1ccccc1	HSF1 inhib -95
CC(=O)Nc1ccc(Cc2ccncc2)cc1	HSF1 inhib -69
CCOc1ccc(N=Nc2ccc(O)c3ncccc23)cc1	HSF-1 act 89 (no result: AHR activator)
O=C(COc1ccc(Cl)cc1)Nc1ccccc1Cl	none
CC(=O)Nc1ccc(S(=O)(=O)Nc2ccc3c(c2)OCCO3)cc1Cl	none
CC(C)NS(=O)(=O)c1ccc(OCC(N)=O)c(Cl)c1	none
S=C(NCc1ccco1)N1CCOCC1	none
Cc1ccc(Nc2nnc(SCc3cc(=O)n4ccsc4n3)s2)c(C)c1	AHR activator 48
Cc1cccc(NC(=O)c2ccc(C(=O)c3ccccc3)cc2)n1	none
COc1ccc(Nc2ncnc3sccc23)cc1OC	AHR activator 64
CN(Cc1cn(-c2ccccc2)nc1-c1ccc2c(c1)OCO2)Cc1nccn1C	AHR activator 48
N/C(=N\OC(=O)c1ccco1)c1ccc(Br)cc1	none
O=C(Nc1nnc([C@@H]2C[C@H](O)[C@@H](CO)O2)s1)c1cccs1	none (no result: HSF-1 act, AHR activator, HSF1 inhib)
CCOc1ccc2nc(N3CCC(C(=O)N4CCN(C5CCCCC5)CC4)CC3)sc2c1	none
Cc1cccc2c(C(=O)N3CCN(c4ccccn4)CC3)cc(-c3cccc(Br)c3)nc12	HSF1 inhib -79
CCc1cccc(NC(=O)c2cnn(-c3ccccc3)c2C)c1	none
COc1ccc(NC(=O)/C(Cl)=C(/Cl)S(=O)(=O)Cc2ccccc2)cn1	HSF1 inhib -76 (no result: AHR activator)
O=C(COC(=O)c1ccc(O)cc1O)NC1CCS(=O)(=O)C1 (configuration not stated)	none
Cc1ccc(S(=O)(=O)/N=C2/NC(=O)/C(=C/c3cc([N+](=O)[O-])ccc3O)S2)cc1	none
COc1cc2c(cc1OC)C(c1ccc(C(F)(F)F)cc1)CC(=O)N2 (configuration not stated)	AHR activator 54.2
Cc1nc2ccccc2nc(C)c1=NOCc1ccccc1Cl	HSF-1 act 55.3
O=C1c2ccccc2C(Nc2ccc3c(c2)OCCO3)N1c1ccc(Cl)cn1 (configuration not stated)	HSF1 inhib -54
CCc1ccc(/C=C2\SC(=S)N(CCCC(=O)Nc3ccccn3)C2=O)cc1	HSF1 inhib inconclusive
O=C(NCCc1ccccn1)c1cc2ccccc2o1	none
O=C(O)CN1C(=O)/C(=C\c2cccc(OCc3ccc(Cl)cc3)c2)SC1=S	none
Cc1nc(-c2ccc(Cl)cc2)sc1C1(C)CC(c2ccccc2)=NO1 (configuration not stated)	none
CC(=O)Nc1ccccc1Oc1ccccc1	none
NNC(=S)NC1CC2CC1C1C=CCC21 (configuration not stated)	HSF1 inhib -54
Cc1cccc(N=C2NC(=O)/C(=C3/C(=O)N(C)c4ccccc43)S2)c1C	AHR activator 68
CC(C)(C)C(=O)N/C(N)=N/c1nc2ccccc2o1	HSF-1 act 52
CCc1cccc2c(C(=O)COC(=O)c3ccc([N+](=O)[O-])s3)c[nH]c12	HSF1 inhib -68.8
CSCC[C@H](NC(=O)C1CCN(S(=O)(=O)c2ccccc2)CC1)C(=O)NC1CC1	HSF1 inhib -71.2
CC1(C)CC(NS(=O)(=O)c2ccc(S(=O)(=O)N3CCOCC3)cc2)CCO1 (configuration not stated)	none
O=c1c2cc(Br)ccc2[nH]c(=S)n1Cc1ccccn1	AHR activator 67.4
CC(OC(=O)c1ccc(-n2cnnn2)cc1)C(=O)N(C)c1ccccc1 (configuration not stated)	none (no result: HSF-1 act, AHR activator, HSF1 inhib)
O=C(c1cc2cc(Cl)ccc2oc1=O)N1CCOCC1	none
Cc1ccc(NC(=O)Nn2cnnc2)cc1Cl	none
O=C(OCC(=O)c1c[nH]c2ccccc12)c1ccc([N+](=O)[O-])s1	none
O=C(CSc1ccccc1)Nc1ccc(N2CCN(c3ccccc3)CC2)c(F)c1	HSF-1 act 55
Cc1cc(-c2n[nH]c(=S)n2/N=C/c2c[nH]c3ccccc23)n[nH]1	none
Cc1ccccc1C(=O)NCC(=O)c1ccccc1	none
O=C1c2ccccc2-c2nc3ncnn3c(-c3ccccc3Cl)c21	AHR activator 56
O=C(CSc1nc2nc(-c3cccs3)cc(C(F)(F)F)c2c(=O)[nH]1)NCc1ccco1	none
C=CCSc1nc2ccccc2n1C(=O)/C=C/c1ccc(OC)c(OC)c1	HSF-1 act 71
N#C/C(=C\c1ccc([N+](=O)[O-])o1)c1nc2ccccc2[nH]1	AHR activator 55 (no result: FXN GAA850 act)
O=C(Nc1nccs1)c1ccc(-c2ccccc2[N+](=O)[O-])o1	AHR activator 68
CCc1ccc(-c2csc(NC(=O)C3=COCCO3)n2)cc1	none (no result: HSF-1 act, HSF1 inhib)
Nc1cccc(C(=O)O)c1	none
COc1ccc(-c2csc(NC3CCCCC3)n2)c(OC)c1	none
O=C(CCN1C(=O)C2C3C=CC(C3)C2C1=O)Nc1ccc(F)cc1 (configuration not stated)	none
O=C(Nc1ccc(F)cc1)c1csc(Cc2ccccc2)n1	HSF-1 act 59.0
Cc1ccc(-c2c(C(=O)N3CCOCC3)oc(=O)c3ccccc23)cc1	none
NC(=O)c1ccccc1NC(=O)COc1ccc(Cl)cc1	none
Cc1cc(C)nc(Nc2ncc(O)n2-c2ccc(C)c(Cl)c2)n1	AHR activator 57
NC(=O)C1CCN(C(=O)c2ccc3ccccc3c2)CC1	none
O=C(C1=C[C@H](c2ccc(C(F)(F)F)cc2)C[C@H](OCCCCO)O1)N1CCN(Cc2ccc3c(c2)OCO3)CC1	HSF1 inhib -70
CCOc1cc(CNn2nnnc2N)ccc1OCC(=O)NC(C)(C)C	none
CCCc1cc(=O)n2nc(N3CCC(C(=O)N4CCN(c5ccc(OC)cc5)CC4)CC3)sc2n1	none
COc1cccc2oc3cc(C#CC4(O)CCCCC4)ccc3c(=O)c12	none
CN(C)Cc1c(O)ccc2ccccc12	none
CCOc1ccc(NC(=O)CN2CCN(CC(=O)Nc3ccc(F)cc3)CC2)cc1	none
O=[N+]([O-])c1cccc(N/N=C/c2cccc3ccccc23)c1	AHR activator 61
C=CCNC(=O)c1c(C(F)(F)F)nn(C)c1Cl	HSF1 inhib -54
Cc1cc(C)c2nc(-c3ccccn3)cc(C(=O)N3CCCC3)c2c1	AHR activator 56
